What was measured:
Assay in all cases: log2 ratio of Biotin-Ahx-Ub-VS probe labelling (fragment/DMSO); higher = less target engagement (more negative = stronger competition), active = hit call of the paper (q ≤ 0.05, log2 ratio ≤ -1)
Conditions in all cases: compound concentration: 200 uM; treatment time: 3 h
[1] = compound: CC(C)CN(C1CC1)C(=O)CCl
Outline: (§1)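 Fragment (200 µM) or vehicle was incubated for 3 h with triplicate HEK293T lysate samples of 495 µg, which were then treated with Biotin-Ahx-Ub-VS at 0.5 µM final for 1 h. Labelled DUBs were enriched on NeutrAvidin, digested with LysC and trypsin, and analysed by diaPASEF LC-MS/MS. Values are average log2 fragment/vehicle ratios from an unpaired t-test on global-median-normalised Spectronaut label-free quantities, using proteins with ≥2 unique peptides.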

[2] = compound: CC(NC(=O)CCl)c1cccs1
Outline: as §1

[3] = compound: CC1CCCCC1NC(=O)CCl
Outline: as §1

[4] = compound: CC1CCCCN1C(=O)CCl
Outline: as §1

[5] = compound: CC1CN(CC(C)O1)C(=O)CCl
Outline: as §1

[6] = compound: CN(C1CCCCC1)C(=O)CCl
Outline: as §1

[7] = compound: Cc1cc(NC(=O)CCl)no1
Outline: as §1

[8] = compound: Cc1cccc(NC(=O)CCl)c1
Outline: as §1

[9] = compound: Cc1nc(NC(=O)CCl)sc1C
Outline: as §1

[10] = compound: Cc1nnc(NC(=O)CCl)s1
Outline: as §1

[11] = compound: Cl.Cc1ncsc1CNC(=O)CCl
Outline: as §1

[12] = compound: ClCC(=O)N1CCCCCCC1
Outline: as §1

[13] = compound: ClCC(=O)NC1(CCCC1)C#N
Outline: as §1

[14] = compound: ClCC(=O)NCC1CCC1
Outline: as §1

[15] = compound: ClCC(=O)NCC1CCCO1
Outline: as §1

[16] = compound: ClCC(=O)NCc1ccco1
Outline: as §1

[17] = compound: ClCC(=O)Nc1cccc(Cl)c1
Outline: as §1

Measured: log2 ratio of Biotin-Ahx-Ub-VS probe labelling

UniProt Q8TE49
Sequence of UniProt Q8TE49 (Q8TE49 whole entry): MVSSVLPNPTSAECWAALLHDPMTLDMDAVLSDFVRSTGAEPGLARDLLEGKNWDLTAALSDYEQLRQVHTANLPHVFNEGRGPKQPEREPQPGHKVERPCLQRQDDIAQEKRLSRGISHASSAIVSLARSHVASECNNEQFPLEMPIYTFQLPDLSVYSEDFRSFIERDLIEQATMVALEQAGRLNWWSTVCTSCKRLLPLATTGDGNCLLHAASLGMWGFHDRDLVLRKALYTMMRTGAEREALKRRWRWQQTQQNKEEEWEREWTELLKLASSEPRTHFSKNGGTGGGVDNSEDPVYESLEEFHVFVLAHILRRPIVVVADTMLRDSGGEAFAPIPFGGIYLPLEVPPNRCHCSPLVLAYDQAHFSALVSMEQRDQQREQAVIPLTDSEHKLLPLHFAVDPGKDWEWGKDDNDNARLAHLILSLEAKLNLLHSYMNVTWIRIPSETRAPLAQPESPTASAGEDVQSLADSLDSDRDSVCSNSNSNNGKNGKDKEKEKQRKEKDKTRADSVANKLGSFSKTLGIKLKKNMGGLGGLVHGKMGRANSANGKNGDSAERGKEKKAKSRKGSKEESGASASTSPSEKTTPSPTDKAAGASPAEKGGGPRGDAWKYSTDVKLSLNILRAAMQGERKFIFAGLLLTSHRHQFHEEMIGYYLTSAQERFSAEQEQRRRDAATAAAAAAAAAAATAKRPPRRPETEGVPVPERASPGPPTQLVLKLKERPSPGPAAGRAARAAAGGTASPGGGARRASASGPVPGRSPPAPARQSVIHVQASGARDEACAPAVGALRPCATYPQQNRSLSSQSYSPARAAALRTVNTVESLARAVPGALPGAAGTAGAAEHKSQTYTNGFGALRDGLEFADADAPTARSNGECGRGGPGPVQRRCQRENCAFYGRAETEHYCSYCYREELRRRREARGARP
active: [3] -1.99 | [13] -1.15 | [17] -1.29
inactive: [1] -0.309 | [2] -0.893 | [4] -0.301 | [5] -0.547 | [6] -0.46 | [7] -0.679 | [8] -0.769 | [9] -0.452 | [10] -0.537 | [11] -0.377 | [12] -0.312 | [14] -0.802 | [15] -0.46 | [16] -0.215

UniProt Q9UGI0
Sequence of UniProt Q9UGI0 (Q9UGI0 whole entry): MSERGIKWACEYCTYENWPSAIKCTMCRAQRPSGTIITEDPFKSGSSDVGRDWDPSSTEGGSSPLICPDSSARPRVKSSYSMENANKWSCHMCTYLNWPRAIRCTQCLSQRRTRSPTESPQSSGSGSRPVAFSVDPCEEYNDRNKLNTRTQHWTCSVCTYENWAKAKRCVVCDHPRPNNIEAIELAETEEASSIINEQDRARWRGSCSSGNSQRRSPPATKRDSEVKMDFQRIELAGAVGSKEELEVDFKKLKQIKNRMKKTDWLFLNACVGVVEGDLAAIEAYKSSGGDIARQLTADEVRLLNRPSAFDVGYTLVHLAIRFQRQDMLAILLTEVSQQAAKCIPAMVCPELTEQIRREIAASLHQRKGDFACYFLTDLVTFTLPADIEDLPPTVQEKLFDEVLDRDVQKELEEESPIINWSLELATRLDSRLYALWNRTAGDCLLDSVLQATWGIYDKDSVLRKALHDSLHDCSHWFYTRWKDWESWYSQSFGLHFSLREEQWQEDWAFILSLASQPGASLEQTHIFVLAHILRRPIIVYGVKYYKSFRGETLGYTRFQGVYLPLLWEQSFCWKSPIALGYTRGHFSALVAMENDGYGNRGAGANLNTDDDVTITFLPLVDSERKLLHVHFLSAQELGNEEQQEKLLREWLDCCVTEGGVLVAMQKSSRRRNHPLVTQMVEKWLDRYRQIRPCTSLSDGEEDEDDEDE
inactive: [1] 0.11 | [2] -0.241 | [3] -0.605 | [5] -0.702 | [6] -0.423 | [7] -0.555 | [8] -0.519 | [9] -0.47 | [10] -0.661 | [11] -0.315 | [12] 0.214 | [13] -0.804 | [14] -0.704 | [15] 0.145 | [16] -0.705
active: [4] -1.13 | [17] -1.16

USP46 (UniProt P62068)
Sequence of UniProt P62068 (P62068 whole entry): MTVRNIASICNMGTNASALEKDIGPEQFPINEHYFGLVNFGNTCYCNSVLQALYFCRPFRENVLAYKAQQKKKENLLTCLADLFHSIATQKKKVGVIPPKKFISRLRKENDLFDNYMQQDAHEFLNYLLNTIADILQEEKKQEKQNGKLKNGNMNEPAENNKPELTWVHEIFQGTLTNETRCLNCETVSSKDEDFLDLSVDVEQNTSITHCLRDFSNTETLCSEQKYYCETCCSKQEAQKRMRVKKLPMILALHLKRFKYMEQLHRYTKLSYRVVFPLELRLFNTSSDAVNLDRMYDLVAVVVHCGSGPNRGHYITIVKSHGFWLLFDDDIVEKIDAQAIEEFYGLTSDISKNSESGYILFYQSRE
inactive: [1] -0.0299 | [2] -0.0303 | [3] 0.206 | [4] -0.116 | [5] -0.0331 | [6] -0.248 | [7] -0.103 | [8] -0.0865 | [9] -0.0696 | [10] -0.323 | [11] 0.0828 | [12] -0.198 | [13] 0.0653 | [14] 0.0564 | [15] 0.118 | [16] 0.0832 | [17] -0.509

UCHL5 (UniProt Q9Y5K5)
Sequence of UniProt Q9Y5K5 (Q9Y5K5 whole entry): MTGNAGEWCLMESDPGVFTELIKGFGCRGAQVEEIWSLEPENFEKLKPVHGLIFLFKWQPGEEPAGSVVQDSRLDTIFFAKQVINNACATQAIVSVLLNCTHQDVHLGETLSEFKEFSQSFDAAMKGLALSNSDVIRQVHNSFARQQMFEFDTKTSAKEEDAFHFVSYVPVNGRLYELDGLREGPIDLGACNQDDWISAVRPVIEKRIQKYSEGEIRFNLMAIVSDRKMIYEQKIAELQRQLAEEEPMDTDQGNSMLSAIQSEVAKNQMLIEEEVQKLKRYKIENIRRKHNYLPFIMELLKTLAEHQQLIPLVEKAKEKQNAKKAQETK
active: [17] -1.02
inactive: [1] -0.0257 | [2] -0.148 | [3] -0.168 | [4] -0.283 | [5] -0.314 | [6] -0.249 | [7] 0.0718 | [8] -0.0463 | [9] -0.292 | [10] -0.0414 | [11] -0.0581 | [12] -0.0659 | [13] -0.42 | [14] -0.292 | [15] -0.0635 | [16] -0.29

FAM105A (UniProt Q9NUU6)
Sequence of UniProt Q9NUU6 (Q9NUU6 whole entry): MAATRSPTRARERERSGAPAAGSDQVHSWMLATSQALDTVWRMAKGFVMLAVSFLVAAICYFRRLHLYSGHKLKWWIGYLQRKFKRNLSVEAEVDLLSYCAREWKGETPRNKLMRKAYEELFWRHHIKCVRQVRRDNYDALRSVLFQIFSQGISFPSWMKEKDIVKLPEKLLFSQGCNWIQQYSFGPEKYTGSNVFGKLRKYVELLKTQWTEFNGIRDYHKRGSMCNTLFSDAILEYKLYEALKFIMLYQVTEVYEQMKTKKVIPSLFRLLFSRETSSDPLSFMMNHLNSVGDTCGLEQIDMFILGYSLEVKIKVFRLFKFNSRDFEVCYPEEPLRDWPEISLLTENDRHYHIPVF
inactive: [1] 0.277 | [2] 0.257 | [3] 0.116 | [4] 0.0605 | [5] 0.177 | [6] 0.232 | [7] -0.696 | [8] 0.176 | [9] 0.144 | [10] 0.133 | [11] -0.00706 | [12] -0.0484 | [13] 0.105 | [14] 0.185 | [15] -0.0373 | [16] 0.0935 | [17] 0.0436

USP39 (UniProt Q53GS9)
inactive: [1] -0.169 | [2] -0.144 | [3] -0.231 | [4] -0.11 | [5] -0.122 | [6] 0.248 | [7] -0.329 | [8] -0.224 | [9] 0.121 | [10] -0.07 | [11] 0.28 | [12] 0.0652 | [13] -0.079 | [14] -0.0869 | [15] -0.101 | [16] -0.0526 | [17] 0.19

USP7 (UniProt Q93009)
Sequence of UniProt Q93009 (Q93009 whole entry, looked up): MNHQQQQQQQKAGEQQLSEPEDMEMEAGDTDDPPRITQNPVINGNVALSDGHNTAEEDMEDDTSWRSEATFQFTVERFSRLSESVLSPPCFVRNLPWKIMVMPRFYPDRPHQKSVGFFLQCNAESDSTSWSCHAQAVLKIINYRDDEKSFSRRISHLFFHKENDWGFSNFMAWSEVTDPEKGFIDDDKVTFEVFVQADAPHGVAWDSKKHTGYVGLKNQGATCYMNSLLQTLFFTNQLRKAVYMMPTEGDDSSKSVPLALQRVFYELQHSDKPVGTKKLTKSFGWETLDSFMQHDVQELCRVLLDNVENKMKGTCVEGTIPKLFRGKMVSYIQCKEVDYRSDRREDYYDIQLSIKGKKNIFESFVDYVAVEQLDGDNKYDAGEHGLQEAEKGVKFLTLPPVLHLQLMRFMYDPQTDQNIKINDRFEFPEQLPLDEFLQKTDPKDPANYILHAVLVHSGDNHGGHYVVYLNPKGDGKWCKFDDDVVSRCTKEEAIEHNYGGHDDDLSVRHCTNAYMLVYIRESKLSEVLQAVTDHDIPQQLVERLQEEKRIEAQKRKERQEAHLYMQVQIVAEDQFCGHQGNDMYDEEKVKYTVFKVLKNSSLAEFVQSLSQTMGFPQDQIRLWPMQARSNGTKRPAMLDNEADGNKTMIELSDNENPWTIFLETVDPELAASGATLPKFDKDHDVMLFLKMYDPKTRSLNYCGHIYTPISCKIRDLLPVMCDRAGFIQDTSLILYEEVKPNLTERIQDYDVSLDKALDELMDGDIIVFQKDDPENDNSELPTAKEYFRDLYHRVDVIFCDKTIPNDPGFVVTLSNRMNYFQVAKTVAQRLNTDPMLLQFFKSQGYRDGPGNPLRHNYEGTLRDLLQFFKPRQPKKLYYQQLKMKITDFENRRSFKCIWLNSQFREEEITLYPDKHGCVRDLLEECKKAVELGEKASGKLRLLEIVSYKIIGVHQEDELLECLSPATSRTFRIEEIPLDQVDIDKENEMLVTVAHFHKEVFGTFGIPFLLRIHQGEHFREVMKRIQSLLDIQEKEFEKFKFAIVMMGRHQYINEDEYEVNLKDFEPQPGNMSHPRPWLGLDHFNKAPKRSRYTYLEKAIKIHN
inactive: [1] -0.278 | [2] -0.0253 | [3] -0.0899 | [4] -0.604 | [5] -0.322 | [6] -0.42 | [7] -0.32 | [8] -0.48 | [9] -0.237 | [10] -0.376 | [11] 0.00818 | [12] -0.609 | [13] -0.186 | [14] -0.0702 | [15] -0.207 | [16] -0.0794 | [17] -0.98

VCPIP1 (UniProt Q96JH7)
inactive: [1] -0.221 | [3] -0.946 | [4] -0.492 | [5] -0.305 | [6] -0.056 | [9] -0.628 | [10] -0.412 | [12] -0.205 | [13] -0.518 | [14] -0.707 | [15] -0.226 | [16] -0.695
active: [2] -1.63 | [7] -1.46 | [8] -1.21 | [11] -1.34 | [17] -2.08

USP28 (UniProt Q96RU2)
Sequence of UniProt Q96RU2 (Q96RU2 whole entry): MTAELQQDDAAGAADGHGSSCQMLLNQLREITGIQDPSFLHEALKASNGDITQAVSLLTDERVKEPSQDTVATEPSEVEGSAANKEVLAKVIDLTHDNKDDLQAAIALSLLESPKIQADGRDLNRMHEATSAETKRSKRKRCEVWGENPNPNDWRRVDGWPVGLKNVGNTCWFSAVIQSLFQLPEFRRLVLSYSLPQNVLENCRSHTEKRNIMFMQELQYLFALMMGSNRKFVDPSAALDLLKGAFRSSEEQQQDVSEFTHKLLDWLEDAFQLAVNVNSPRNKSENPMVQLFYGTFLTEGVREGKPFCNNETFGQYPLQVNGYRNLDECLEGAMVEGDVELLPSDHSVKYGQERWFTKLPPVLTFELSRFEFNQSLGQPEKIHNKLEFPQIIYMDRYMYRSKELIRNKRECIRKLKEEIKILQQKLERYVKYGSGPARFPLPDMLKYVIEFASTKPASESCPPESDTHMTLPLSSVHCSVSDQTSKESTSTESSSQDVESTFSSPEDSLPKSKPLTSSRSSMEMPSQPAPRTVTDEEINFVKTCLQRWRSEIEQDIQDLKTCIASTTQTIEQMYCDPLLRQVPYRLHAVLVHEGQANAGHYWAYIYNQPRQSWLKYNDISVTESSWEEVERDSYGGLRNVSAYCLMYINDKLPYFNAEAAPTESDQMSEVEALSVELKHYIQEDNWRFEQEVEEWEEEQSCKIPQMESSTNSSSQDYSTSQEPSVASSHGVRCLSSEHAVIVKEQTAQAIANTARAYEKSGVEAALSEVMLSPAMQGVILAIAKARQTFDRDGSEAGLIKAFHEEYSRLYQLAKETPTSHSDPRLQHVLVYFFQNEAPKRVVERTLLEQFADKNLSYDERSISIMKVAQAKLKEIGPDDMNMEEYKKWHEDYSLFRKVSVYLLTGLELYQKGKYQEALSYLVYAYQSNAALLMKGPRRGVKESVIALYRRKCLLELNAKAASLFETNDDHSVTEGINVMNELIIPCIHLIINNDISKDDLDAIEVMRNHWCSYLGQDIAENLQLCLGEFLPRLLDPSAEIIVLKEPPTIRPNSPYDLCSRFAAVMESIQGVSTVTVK
inactive: [1] -0.207 | [2] -0.568 | [3] -0.669 | [4] -0.421 | [5] -0.575 | [6] -0.419 | [7] -0.987 | [8] -0.664 | [9] -0.857 | [10] -0.957 | [11] -0.256 | [12] -0.28 | [13] -0.611 | [14] -0.427 | [15] -0.11 | [16] -0.47
active: [17] -1.44
